The values below come from paper PMC5540273 (PLoS ONE, 2017).

Among the test systems are MTOR; MUSK; MYLK2; MYLK4; MYLK; MYO3A; MYO3B; NDR2; NEK10; NEK11; NEK1; NEK2; NEK3; NEK4; NEK5; NEK6; NEK7; NEK9.
What all share (conditions): concentration: 1 μM,replicates: in singlicate; n = 1
The subject of a further assay is T1, NDR1.
T1 construct: gene STK38

The next assay concerns T2, NIK.
T2 construct: gene MAP3K14
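Note: KINOMEscan kinase panel screen.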

Consider `CC(C)Nc1cc(-c2ccc3c(N)n[nH]c3c2)nc(N)n1` [GSK2221681], for which the “%Inh” value in the assay with MTOR was 9%; in the assay on MUSK, 0%; in the assay with MYLK2, 23%; in the assay with MYLK4, 37%; in the assay with MYLK it was 18%; in the assay on MYO3A, 0%. The “%Inh” value worked out at 0% in the assay on MYO3B; 10% with NDR1; 0% with NDR2; 13% in the assay on NEK10; 0% in the assay with NEK11; 0% in the assay with NEK1. Besides, the “%Inh” value with NEK2 is listed as 0%; with NEK3, 1%; in the assay with NEK4, 7%; in the assay on NEK5, 4%; in the assay on NEK6, 0%; in the assay with NEK7, 0%. Moreover, the “%Inh” value in the assay with NEK9 is given as 1%; in the assay with NIK, 0%.

In the case of `Cc1ccc2c(-c3ccncc3)c(-c3ccc(F)cc3)nn2c1.Cl` [GW461484], the “%Inh” value in the assay with MTOR came to 9%; with MUSK it was 0%; in the assay with MYLK2, 17%; in the assay on MYLK4, 3%; in the assay on MYLK, 13%; in the assay on MYO3A it was 0%. For the same compound, the “%Inh” value with MYO3B is recorded as 7%; in the assay with NDR1, 29%; in the assay on NDR2 it was 0%; in the assay with NEK10, 9%; in the assay with NEK11, 21%; with NEK1 it was 0%. Further, the “%Inh” value with NEK2 was 0%; with NEK3 it was 0%; in the assay with NEK4 it was 11%; in the assay with NEK5 it was 4%; with NEK6 it was 0%; with NEK7, 0%. Besides, the “%Inh” value with NEK9 worked out at 0%; in the assay with NIK it was 4%.

In the case of `O=C(NCCNc1ccnc(NCc2ccc(F)cc2)n1)c1cc2ccccc2s1` [GSK1379944], the “%Inh” value with MTOR is 1%; with MUSK, 5%; with MYLK2 it was 0%; with MYLK4, 1%; in the assay with MYLK, 14%; in the assay on MYO3A, 0%. In addition, the “%Inh” value in the assay on MYO3B, with NDR1, with NDR2, with NEK10, in the assay on NEK11 and with NEK1 was 0% throughout. The “%Inh” value in the assay on NEK2 came to 4%; with NEK3, 11%; with NEK4, 19%; in the assay with NEK5 it was 85%; with NEK6, 0%; in the assay with NEK7, 0%. Further, the “%Inh” value in the assay on NEK9 and in the assay on NIK was 0% each time.

On to `CN(C)CCOc1ccc(-c2cc(-c3c[nH]nc3-c3ccccn3)ccn2)cc1` [GW835314], for which the “%Inh” value in the assay with MTOR stood at 0%; in the assay on MUSK, 9%; in the assay on MYLK2, 0%; with MYLK4 it was 0%; with MYLK it was 15%; with MYO3A it was 0%. Moreover, the “%Inh” value with MYO3B is on record as 30%; in the assay on NDR1 it was 14%; with NDR2, 0%; in the assay on NEK10, 0%; in the assay with NEK11, 25%; with NEK1, 0%. Further, the “%Inh” value with NEK2 came to 3%; in the assay with NEK3, 33%; in the assay with NEK4, 0%; in the assay with NEK5, 0%; in the assay on NEK6 it was 10%; with NEK7, 8%. The entries for the “%Inh” value with NEK9 and with NIK were 11% and 44%, respectively.

In the case of `CNC(=O)c1ccccc1Sc1ccc2c(/C=C/c3ccccn3)n[nH]c2c1`, the “%Inh” value in the assay with MTOR is recorded as 52%; with MUSK it was 51%; in the assay on MYLK2, 9%; in the assay on MYLK4, 6%; with MYLK, 14%; with MYO3A it was 0%. Also, the “%Inh” value in the assay on MYO3B is listed as 0%; in the assay on NDR1, 9%; with NDR2 it was 0%; with NEK10, 18%; with NEK11 it was 0%; in the assay with NEK1, 0%. For the same compound, the “%Inh” value with NEK2 was found to be 5%; in the assay on NEK3, 32%; in the assay with NEK4, 0%; in the assay on NEK5, 11%; in the assay on NEK6, 0%; with NEK7 it was 26%. Further, the “%Inh” value was 1% in the assay with NEK9 and 0% in the assay on NIK.

As to `C[C@H]1Oc2cc(cnc2N)-c2c(nn(C)c2C#N)CN(C)C(=O)c2ccc(F)cc21`, the “%Inh” value in the assay on MTOR worked out at 0%; with MUSK it was 11%; with MYLK2, 18%; with MYLK4, 10%; in the assay on MYLK, 10%; in the assay with MYO3A, 10%. Further, the “%Inh” value with MYO3B is 17%; with NDR1, 31%; with NDR2, 25%; in the assay with NEK10, 19%; in the assay on NEK11 it was 0%; in the assay with NEK1 it was 0%. Further, the “%Inh” value with NEK2 is recorded as 22%; with NEK3, 29%; in the assay on NEK4 it was 0%; with NEK5, 0%; in the assay with NEK6, 0%; with NEK7 it was 28%. Further, the “%Inh” value in the assay on NEK9 and with NIK was 3% each time.

In the case of `C=CC(=O)Nc1cc2c(Nc3ccc(F)c(Cl)c3)ncnc2cc1OCCCN1CCOCC1` [GW781483], the “%Inh” value in the assay on MTOR is listed as 15%; in the assay on MUSK, 0%; with MYLK2, 0%; in the assay on MYLK4 it was 18%; in the assay on MYLK it was 0%; with MYO3A, 0%. The “%Inh” value with MYO3B was 3%; with NDR1 it was 4%; with NDR2, 1%; in the assay on NEK10 it was 17%; with NEK11 it was 0%; in the assay on NEK1, 0%. The “%Inh” value stood at 0% in the assay on NEK2; 18% in the assay on NEK3; 0% in the assay with NEK4; 3% in the assay with NEK5; 0% in the assay with NEK6; 11% with NEK7. The “%Inh” value with NEK9 stood at 22%; with NIK it was 6%.

Regarding `Cc1n[nH]c2ccc(-c3cc(OC[C@@H](N)Cc4ccccc4)cnc3-c3ccoc3)cc12.O=C(O)C(F)(F)F.O=C(O)C(F)(F)F` [GSK507358], the “%Inh” value with MTOR came out at 1%; in the assay with MUSK it was 6%; in the assay on MYLK2, 25%; in the assay on MYLK4, 15%; with MYLK, 14%; in the assay on MYO3A it was 80%. Also, the “%Inh” value with MYO3B is listed as 28%; in the assay with NDR1, 14%; in the assay on NDR2, 16%; with NEK10, 5%; with NEK11, 0%; with NEK1, 1%. In addition, the “%Inh” value in the assay with NEK2 is 0%; with NEK3 it was 0%; with NEK4 it was 0%; with NEK5 it was 0%; in the assay with NEK6, 0%; with NEK7, 11%. Moreover, the entries for the “%Inh” value with NEK9 and in the assay on NIK were 30% and 87%, respectively.

For `COc1ccc(C[C@@H](CN)NC(=O)c2cc(Br)c(-c3ccnc4[nH]ccc34)s2)cc1.Cl.Cl` [GSK1389063], the “%Inh” value is on record as 17% with MTOR; 20% in the assay on MUSK; 52% in the assay with MYLK2; 98.5% in the assay with MYLK4; 99.6% in the assay on MYLK; 10% in the assay on MYO3A. Besides, the “%Inh” value is recorded as 0% in the assay with MYO3B; 96.8% in the assay with NDR1; 78% with NDR2; 23% in the assay on NEK10; 14% with NEK11; 0% with NEK1. In addition, the “%Inh” value worked out at 29% in the assay on NEK2; 22% with NEK3; 1% in the assay with NEK4; 19% in the assay with NEK5; 0% with NEK6; 0% in the assay with NEK7. Further, the “%Inh” value in the assay on NEK9 is on record as 0%; with NIK, 37%.

With `Cl.Oc1cc(-c2nc(-c3ccccc3)[nH]c2-c2ccncc2)ccc1Cl` [SB-386023], the “%Inh” value came to 0% in the assay with MTOR; 0% with MUSK; 0% in the assay on MYLK2; 11% in the assay on MYLK4; 0% with MYLK; 27% with MYO3A. For the same compound, the “%Inh” value is given as 0% with MYO3B; 10% in the assay on NDR1; 0% with NDR2; 0% in the assay with NEK10; 18% with NEK11; 0% with NEK1. Besides, the “%Inh” value came to 0% in the assay on NEK2; 0% in the assay with NEK3; 10% with NEK4; 0% in the assay on NEK5; 28% in the assay on NEK6; 14% in the assay on NEK7. Further, the “%Inh” value in the assay with NEK9 was determined as 0%; with NIK, 1%.

Turning to `CN(C)CC(O)COc1ccc(Nc2nccc(-c3cnn4nc(N5CCOCC5)ccc34)n2)cc1` (stereo not shown) [GW767488], the “%Inh” value in the assay with MTOR is reported as 6%; with MUSK, 0%; with MYLK2 it was 38%; in the assay on MYLK4, 46%; in the assay with MYLK, 48%; with MYO3A, 33%. Also, the “%Inh” value stood at 0% in the assay on MYO3B; 49% with NDR1; 0% in the assay with NDR2; 80% with NEK10; 47% with NEK11; 44% in the assay on NEK1. Moreover, the “%Inh” value with NEK2 came to 14%; with NEK3, 96.1%; in the assay on NEK4, 37%; in the assay on NEK5 it was 0%; in the assay on NEK6, 64%; in the assay with NEK7, 86%. Further, the “%Inh” value is listed as 55% in the assay with NEK9 and 0% in the assay with NIK.

`C[C@@H]1CCN(C(=O)CC#N)C[C@@H]1N(C)c1ncnc2[nH]ccc12`: the “%Inh” value is reported as 51% in the assay with MTOR; 11% in the assay on MUSK; 6% with MYLK2; 4% with MYLK4; 0% in the assay with MYLK; 8% with MYO3A. The “%Inh” value amounted to 0% in the assay with MYO3B; 0% in the assay on NDR1; 12% in the assay on NDR2; 0% in the assay with NEK10; 0% with NEK11; 0% in the assay with NEK1. Besides, the “%Inh” value is recorded as 19% with NEK2; 23% in the assay with NEK3; 0% in the assay with NEK4; 0% in the assay on NEK5; 0% in the assay on NEK6; 9% in the assay on NEK7. For the same compound, the “%Inh” value in the assay with NEK9 and in the assay with NIK was 0% throughout.

Consider `CC(C)N1C(=O)Cc2cc(Nc3ncc(C(F)(F)F)c(NCc4cccc(S(C)(=O)=O)c4)n3)ccc21`, for which the “%Inh” value with MTOR is recorded as 0%; in the assay with MUSK it was 15%; in the assay on MYLK2, 0%; with MYLK4 it was 0%; with MYLK it was 10%; with MYO3A, 0%. For the same compound, the “%Inh” value is 3% in the assay on MYO3B; 35% with NDR1; 0% in the assay on NDR2; 0% in the assay on NEK10; 0% with NEK11; 0% in the assay with NEK1. Also, the “%Inh” value with NEK2 is 0%; in the assay with NEK3 it was 37%; in the assay on NEK4, 0%; in the assay on NEK5 it was 1%; in the assay with NEK6 it was 0%; in the assay on NEK7, 12%. Moreover, the “%Inh” value turned out to be 2% with NEK9 and 0% with NIK.

As to `Cc1cc2cn[nH]c2cc1-c1cccc2c(N)c(C(N)=O)nnc12`, the “%Inh” value in the assay on MTOR was 3%; in the assay on MUSK, 0%; in the assay with MYLK2 it was 0%; with MYLK4 it was 10%; in the assay with MYLK it was 71%; in the assay on MYO3A it was 14%. Besides, the “%Inh” value came to 0% with MYO3B; 85% in the assay on NDR1; 0% in the assay on NDR2; 86% in the assay with NEK10; 27% with NEK11; 0% in the assay on NEK1. In addition, the “%Inh” value is 12% in the assay on NEK2; 33% in the assay with NEK3; 18% in the assay with NEK4; 2% in the assay on NEK5; 17% in the assay on NEK6; 0% in the assay on NEK7. The entries for the “%Inh” value in the assay with NEK9 and with NIK were 15% and 40%, respectively.
